Sampled rows, rich in hits. Any-hit rate of the full collection: about 15%.
ELG1 DNA repair: blocks ELG1-dependent DNA repair in HEK293T cells; HEK293T ELG1-luciferase reporter, luminescence, 16 h; DNA damage induced by 5-fluorouridine; Potency, µM (highest dose often 46.1 µM), hits mostly inhibitors; 330,000 tested, 2.3% active; AID 504467; further: nearly all actives have a fitted effect of over 55% in size
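Quantitative HTS, concentration-response format. 2,000 cells/well co-treated with 5-fluorouridine and compound, 16 hr in 5% CO2 at 37 °C; ONE-Glo luminescence read after 30 min.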
TDP1 cell CPT: growth inhibition of DT40 Tdp1-/-;hTDP1 cells with camptothecin (screen for TDP1 inhibitors); chicken DT40 Tdp1-/-;hTDP1 cells + 20 nM CPT, ATP luminescence, 48 h; 420,000 tested, 12% active; Potency, µM (titrated, usually from 46.2 µM), most hits filed as inhibitors; further: nearly all actives have a fitted effect of over 55% in size
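Cell growth measured by CellTiter-Glo luminescence after a minimum 48 h, 37 C compound exposure with 20 nM CPT in Tdp1-knockout DT40 cells stably expressing hTDP1, seeded 400/well; qHTS titration format.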
RORgamma inh: ROR gamma (mouse) transcription inhibition; AID 2551; Drosophila S2 Gal4-RORgamma UAS-luciferase reporter, 20 h; 310,000 tested, 5.4% active; P51450; Potency, µM (doses to about 53.6 µM), most hits filed as inhibitors; further: nearly all actives have a fitted effect of over 60% in size
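Read-out: Photinus luciferase luminescence; inhibitors lower reporter signal. Insect Schneider cells with Gal4-ROR gamma fusion under metallothionein promoter, UAS reporter; 700 uM final copper sulfate induction, 20 hr, ambient temperature.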
Gal4-VP16 FLuc: counter-screen for ROR gamma inhibitors: Gal4-VP16 reporter; Drosophila S2 Gal4-VP16 UAS-luciferase, luminescence, 20 h; Potency, µM (series often up to 53.6 µM), usual class: inhibitors; 310,000 tested, 3.5% active; AID 2546;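 further: Gal4-VP16 expression switched on by copper sulfate through the metallothionein promoter; nearly all actives have a fitted effect of over 50% in size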
ALOX12 inh: blocks human arachidonate 12S-lipoxygenase; P18054; purified 12hLO, xylenol orange hydroperoxide absorbance; Potency, µM (highest dose often 108 µM), usual class: inhibitors; 580,000 tested, 1.1% active; AID 1671190
Target sequence (P18054 whole entry, looked up): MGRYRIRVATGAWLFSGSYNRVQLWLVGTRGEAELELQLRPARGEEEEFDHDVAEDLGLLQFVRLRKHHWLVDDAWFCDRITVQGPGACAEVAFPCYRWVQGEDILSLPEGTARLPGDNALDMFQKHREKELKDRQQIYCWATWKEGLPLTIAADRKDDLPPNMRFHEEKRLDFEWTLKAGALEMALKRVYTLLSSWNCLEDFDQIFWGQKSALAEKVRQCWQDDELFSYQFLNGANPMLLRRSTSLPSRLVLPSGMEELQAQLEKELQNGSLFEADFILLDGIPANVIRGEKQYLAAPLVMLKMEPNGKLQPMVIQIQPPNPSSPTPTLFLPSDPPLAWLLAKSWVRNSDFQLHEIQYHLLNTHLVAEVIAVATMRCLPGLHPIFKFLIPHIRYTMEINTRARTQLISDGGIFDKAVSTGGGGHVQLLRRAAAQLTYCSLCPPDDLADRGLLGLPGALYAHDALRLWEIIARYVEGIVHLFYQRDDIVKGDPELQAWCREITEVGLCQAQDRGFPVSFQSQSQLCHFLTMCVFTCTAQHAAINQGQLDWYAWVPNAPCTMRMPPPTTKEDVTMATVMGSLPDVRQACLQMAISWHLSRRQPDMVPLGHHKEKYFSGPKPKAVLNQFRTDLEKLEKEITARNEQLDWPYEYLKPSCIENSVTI
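Hydroperoxide product was detected by ferrous iron/xylenol orange as the 573 to 405 nm absorbance ratio. Arachidonic acid at 40 uM (final) was turned over for 30 min at room temperature by 150 nM human 12hLO, pH 7.0 Hepes buffer, after 15 min compound preincubation.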
TDP1 cell noCPT: qHTS for Inhibitors of human tyrosyl-DNA phosphodiesterase 1 (TDP1): qHTS in cells in absence of CPT. Potency, µM (doses to about 46.2 µM), most hits filed as inhibitors. DT40 Tdp1-/- hTDP1 cells, no CPT, ATP luminescence, 48 h. 420,000 tested, 15% active; further: nearly all actives have a fitted effect of over 55% in size
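Chicken DT40 Tdp1-/- cells stably complemented with human TDP1 were seeded at 400 cells/well with DMSO in place of 20 nM camptothecin. After compound pinning, cells grew at least 48 hr at 37 °C; viability read by CellTiter-Glo luminescence.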
Numbers stand for hits; . = inactive; ? = inconclusive; / = no result shown; [ ] = remark or other dose. The call rests on the fitted dose curve; in most records, active means well fitted curve in the direction sought with a large enough effect; inconclusive means small, poorly fitted or top-dose-only effect, or another doubt; inactive means no such curve, though single readings can be large; an effect the other way counts as inactive or inconclusive.

SMILES | ELG1 DNA repair | TDP1 cell CPT | RORgamma inh | Gal4-VP16 FLuc | ALOX12 inh | TDP1 cell noCPT
CCN(Cc1ccccc1)S(=O)(=O)c1ccc(C(=O)Nc2nnc(-c3ccccc3OC)o2)cc1 | ? | 12µM | 0.2µM | 0.35µM | . | 8.2µM
CCOC(=O)C1(CCOc2ccccc2)CCN(CC2CC2)CC1 | . | . | . | . | . | .
O=C(N/N=C/c1c[nH]c2ccccc12)c1cc(Br)ccc1O | . | . | 5.6µM | 7.9µM | . | .
CC(C)C[C@H](NC(=O)c1nc[nH]c1C(=O)NCCCCCNC(=O)OC(C)(C)C)C(=O)OC(C)(C)C | ? | ? | 3.2µM | 7.1µM | . | 18µM
O=C(NCc1cccc(Cl)c1)c1cc2ccc3cccnc3c2[nH]1 | / | . | / | / | . | .
CC(=O)c1ccccc1NC(=O)c1ccc2c(c1)NC(=O)C(C)S2 (stereo not given) | ? | 21µM | / | / | . | ?
CN(C1CCc2nn(C)c(=O)n2CC1)S(=O)(=O)c1ccc(Cl)s1 (stereo not given) | / | / | / | / | . | /
Cc1csc2nc(-c3cccc(NC(=O)c4ccc(S(N)(=O)=O)cc4)c3)cn12 | / | ? | / | / | . | 16.4µM
Cc1c(C(=O)NCc2ccccc2Cl)sc2nc(-c3ccc(F)cc3)cn12 | / | ? | / | / | . | 16µM
CCC(=O)Nc1ccc(S(=O)(=O)NCCn2nc(-c3ccccc3)ccc2=O)cc1 | / | / | / | / | . | /
COc1ccccc1C(=O)NC1CC1 | / | / | / | / | . | /
CC(C)(C)NC(=O)CSc1nc2c(c(-c3cccs3)c1C#N)CCCC2 | / | / | / | / | . | /
CC(=O)NC(NC(=S)Nc1ccc(C)cc1C)C(Cl)(Cl)Cl (stereo not given) | . | . | . | . | ? | .
COc1ccc(F)cc1-c1ccc(COc2ccc3c(cnn3CCC(=O)O)c2)cc1 | / | / | / | / | 35µM | /
COc1ccc(CNC(=O)C(=O)c2cn(CC(=O)N3CCCC3)c3ccccc23)cc1 | ? | . | . | . | . | .
O=S(=O)(c1ccccc1)N1CCN(CCOc2ccc(F)cc2)CC1 | / | ? | / | / | . | ?
COc1ccc2oc(C(=O)Nc3ccccc3OC)cc(=O)c2c1 | / | / | / | / | . | /
C[C@H](O)C#Cc1cnc2c(c1)C(=O)N([C@H](C)CO)C[C@@H](C)[C@@H](CN(C)Cc1ccc(-c3ccccc3)cc1)O2 | / | ? | / | / | ? | 1.3µM
CC(=O)c1c(N2CCCC2)nc(=S)n(-c2ccccc2)c1C | . | 12µM | . | . | . | 8.2µM
CN(CC(=O)Nc1ccccc1Cl)Cc1csc(-c2ccccc2)n1 | / | / | / | / | . | /
COC(=O)C1(C)NCCc2c1[nH]c1ccccc21 (stereo not given) | . | . | / | / | . | .
COc1cccc(C(=O)Nc2cc(Cl)c(O)c(Cl)c2)c1 | ? | . | . | . | . | .
O=C1CCNCCCC(CO)CCN1 (stereo not given) | / | / | / | / | . | /
COCCNC(=S)Nc1ccc2nc(N3CCCC3)cc(C)c2c1 | . | . | ? | . | . | .
COc1cccc(C(=O)Nc2nc3ccc(S(=O)(=O)N4CCCC4)cc3s2)c1 | / | 4.6µM | / | / | . | 5.2µM
SMILES | ELG1 DNA repair | TDP1 cell CPT | RORgamma inh | Gal4-VP16 FLuc | ALOX12 inh | TDP1 cell noCPT
Cc1ccc(-n2ncc3c2CC(C)(C)CC3NC(=O)c2ccccn2)cc1 (stereo not given) | ? | ? | . | . | . | ?
COc1ccc(CNc2ccc([N+](=O)[O-])cc2C)cc1 | . | ? | . | . | . | .
COCCCn1c(-c2ccccc2Cl)n[nH]c1=S | . | . | 15.8µM | ? | ? | .
CC(=O)c1cccc(NC(=O)C2CCCN2S(=O)(=O)c2ccccc2C(F)(F)F)c1 (stereo not given) | / | . | / | / | . | .
O=C(Nc1ccnn1Cc1cccs1)c1ccc(S(=O)(=O)N2CCCC2)cc1 | / | / | / | / | . | /
CC1(C)C(c2cccs2)=[N+]([O-])C2(CCCCC/C2=N\NC(N)=S)N1O (stereo not given) | ? | . | 0.63µM | . | ? | .
N#Cc1cccc(NC(=O)N[C@H]2[C@H](O)[C@@H](N3CCC(Cc4ccccc4)CC3)[C@@H]3OC[C@H]2O3)c1 | / | / | / | / | 44.7µM | /
O=C(COc1ccccc1Cl)Nc1ccc(-c2nc3ccccc3o2)cc1 | / | / | / | / | . | /
CCOc1ccc(OCC)c(NC(=O)CSc2nc3c(c(=O)n(C)c(=O)n3C)n2C)c1 | . | / | . | . | / | /
O=c1c2ccccc2nc(-c2ccccc2)n1O | / | 2.1µM | / | / | ? | .
CCOc1ccc(NC(=O)c2ccc(NC(=S)NC3CCCCC3)cc2)cc1 | ? | 21µM | . | ? | . | ?
CC(C)NC(=O)c1ccc(Cn2cnc3ccccc3c2=O)cc1 | / | / | / | / | . | /
CC(C)c1ccc(/C=c2\sc3n(c2=O)C(N)=C(C#N)C(c2ccc(C(C)C)cc2)C=3C(N)=O)cc1 (stereo not given) | / | 5.8µM | / | / | . | 7.3µM
Cc1ccc(OCC(=O)NCCCNC(=O)c2cnccn2)cc1C | . | ? | . | . | . | .
CC1CC(C)CN(C(=O)c2ccc3c(c2)N(Cc2ccccc2)CCS3)C1 (stereo not given) | . | ? | . | . | / | ?
Cc1ccc(S(=O)(=O)N(C)CC2CCOCC2)cc1C | / | / | / | / | . | /
CCCc1c(C(=O)OCC)nnc2c(-c3ccc(Br)cc3)c(C)nn12 | / | / | / | / | . | /
COc1cccc(NC(=O)CCc2c(C)c3ccc(OC)c(C)c3oc2=O)c1 | / | / | / | / | . | /
c1ccc(-c2nnc(-c3ccccc3)c(-c3c[nH]c4ccccc34)n2)cc1 | . | ? | . | . | . | ?
COc1ccc(CCN2CC(C#N)=C3c4cc(OC)c(OC)cc4CCN3C2)cc1OC | 21µM | ? | . | . | . | ?
COc1ccc(/C=C/C(=O)Nc2sc(Cc3ccccc3)c(C)c2C(N)=O)cc1 | . | . | . | . | . | .
O=C(O)CSc1c2c(nc3cc(C(=O)Nc4cccc(C(F)(F)F)c4)ccc13)CCC2 | ? | . | . | . | 45µM | .
CC(C)(C)CC(=O)N(Cc1cccc(Br)c1)C1CC1 | / | / | / | / | . | /
NS(=O)(=O)c1ccc(NC(=O)CN2C(=O)COc3ccc(Cl)cc32)cc1 | / | . | / | / | 44.7µM | .
N/C(=N\c1nc2c(c(=O)[nH]1)CCCC2)Nc1ccccc1 | . | . | . | . | . | ?
N#C/C(=C/c1cccc(Oc2ccc(Cl)cc2)c1)c1nc2ccccc2[nH]1 | / | / | / | / | . | /
CCn1c(=O)n(CC)c2cc(N3CCCCC3)c(NC(=O)Nc3ccccc3C(F)(F)F)cc21 | / | 12µM | / | / | . | 10µM
CCOc1ccc(OCC)c(-c2c(=O)n(OCc3ccc(C(C)(C)C)cc3)c3ccccc3[n+]2[O-])c1 | ? | 21µM | . | . | . | 18µM

From PubChem BioAssay
